# Source: PubChem BioAssay
# CTSL1 counter: blocks F. hepatica cathepsin L1 in PFM18AAP counter-screen; recombinant F. hepatica cathepsin L1, Z-Leu-Arg-MCA fluorescence; inhibition, % at 5.96 µM; actives 0.49% (n = 300,000);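 active = inhibition above the mean of all tested compounds plus 3 SD, set per screening campaign, cut at about 17% in these data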;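 also: 0% = plate median of test compound wells and 100% = 1 µM Z-Phe-Ala-diazomethylketone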
# HDAC3 inhib: human HDAC3 inhibition; recombinant HDAC3, fluorogenic peptide/trypsin coupled, fluorescence; actives 0.15% (n = 320,000); O15379; inhibition, % at 8.3 µM; AID 2718; in the data active = inhibition above about 26%, passing the limit was not always enough
# LANA-H2A inh: blocks KSHV LANA binding to histone H2A/H2B; inhibition, % (no concentration beside the values); actives 0.6% (n = 320,000); Q9QR71; cell-free LANA-H2A/H2B peptide, fluorescence polarization; in the data active = inhibition mostly above about 10%, no sharp cut-off; inactive = mostly below about 6.7%
# m5-HT2A agonist: activates the mouse 5-HT2A serotonin receptor; P35363; CHO-K1 mHTR2A beta-arrestin complementation, luminescence; percent of 30 µM serotonin response; activation, % at 7.6 µM; actives 0.66% (n = 360,000);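 active = activation above a run cutoff, the mean activation of all tested compounds plus 3 SD, cut at about 14% in these data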;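 also: 0% = plate median of compound wells and 100% = 30 µM serotonin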
# Starred values were filed as active, the others as inactive; u = inconclusive; x = no result shown; + = active, no number. Shown are actives, neighbours in structure and some others; about 1.7% of the full set was active somewhere.
SMILES,CTSL1 counter,HDAC3 inhib,LANA-H2A inh,m5-HT2A agonist
CC(C)c1ccc(O)c(NC(=O)c2ncn[nH]2)c1,16.8*,1.9,0.5,-0.4
Cc1ccc(-c2noc(C3CCCN(C(=O)c4c(F)cccc4F)C3)n2)cc1 (configuration not stated),-5.4,-5.3,-2.4,-4.3
Cn1cnnc1SCC(=O)Nc1ccc(N2CCCCC2)cc1,x,0.6,-0.2,-3.7
COc1cc(C(=O)NCC(=O)Nc2ccc(F)c(F)c2)ccc1OCC(=O)N1CCOCC1,20.3*,-8.1,5.7,3.1
O=C(OCC(=O)N1CCCC1)c1c(Cl)ccc(Cl)c1Cl,1.6,4.7,-4.7,5.4
CC(C)CC(NC(=O)C1CCC(=O)N1)C(=O)NC(CC(C)C)C(=O)N1CCCC1C(N)=O (configuration not stated),17.1*,2.1,0.7,-1.4
CCC1CCCCN1C(=O)COc1ccccc1NC(C)=O (configuration not stated),3.0,-3.1,-2.5,4.5
Cc1cc(C(=O)OCC(=O)NCc2ccco2)c(C)n1-c1ccc(F)cc1,2.0,-2.6,44.8*,-6.4
CCCn1c(=N)c(C#N)cc2c(=O)n3cccc(C)c3nc21,-11.1,4.4,2.4,x
Brc1ccc(-c2nnc(-c3ccccc3Br)o2)cc1,0.5,5.1,-2.3,-1.2
O=C(NNC(=O)C1C2C=CC(C2)C1C(=O)O)c1cc(Cl)ccc1O (configuration not stated),x,-49.7,-3.2,-4.0
COc1cccc(COC(=O)C2CCN(S(=O)(=O)c3ccc(C)cc3)CC2)c1OC,-1.1,1.9,3.0,4.9
COc1ccccc1NC(=O)COC(=O)c1ccc([N+](=O)[O-])s1,22.0*,3.8,-4.8,-1.3
COC(=O)c1ccc2c(c1O)C(=O)c1ccccc1C2=O,26.1*,4.0,-0.8,1.6
COc1ccc(C(=O)OC2C(OC)OCC(O)C2O)cc1 (configuration not stated),x,x,x,5.9
O=C(CCN1C(=O)c2ccccc2C1=O)NCc1ccco1,1.6,8.8,0.5,1.1
CCCCCCn1cc(C(=O)O)c(=O)c2cc(F)c(N3CCN(C)CC3)cc21,3.5,-11.4,-1.6,16.1*
CS(=O)c1ccccc1O (configuration not stated),4.8,5.2,38.7*,0.4
CCN(C[C@H]1N[C@@](Cc2ccccc2)(C(=O)OC)[C@H]2C(=O)N(Cc3ccccc3)C(=O)[C@@H]12)S(=O)(=O)c1ccc(C(C)(C)C)cc1,x,-2.3,66.6*,7.7
Cn1c(=O)c(NC2CCCCC2)c2c3c(cccc31)C(=O)c1ccccc1-2,x,x,x,-1.2
CCCc1cc(=O)[nH]c(SCC(=O)N2CCc3ccccc3C2)n1,x,-3.5,+,0.0
Cc1nnc(NC(=O)C2CC(=O)N(c3ccc4c(c3)OCCO4)C2)s1 (configuration not stated),x,0.4,20.9*,6.4
CCOC(=O)N1CCC(Nc2c(OCC)c(=O)c2=O)CC1,36.0*,-11.3,2.5,-1.1
CC(=O)Nc1c(C#N)c(-c2ccccc2)c(C#N)c(=O)n1-c1ccc(C)cc1,x,x,x,-1.1
C[C@H](CO)N1C[C@H](C)[C@@H](CN(C)C(=O)Nc2ccc(C(F)(F)F)cc2)Oc2c(NC(=O)Nc3ccc(C(F)(F)F)cc3)cccc2C1=O,x,u,-0.5,15.5*
SMILES,CTSL1 counter,HDAC3 inhib,LANA-H2A inh,m5-HT2A agonist
Cc1cnc(NC(=O)C2CC(=O)N(c3ccc4c(c3)OCCO4)C2)s1 (configuration not stated),x,-8.8,4.1,-0.6
O=C(COC(=O)c1cncc(Br)c1)NC12CC3CC(CC(C3)C1)C2,x,-7.2,19.5*,-2.7
O=c1[nH]c(Nc2ccccc2)cc2cc(Br)ccc12,61.0*,3.5,-0.8,-1.5
COc1ccccc1/C=N/NS(=O)(=O)c1ccccc1,-5.2,1.5,-0.2,2.1
CCCN1CC=C2C(C#N)=C(N)C(C#N)(C#N)C(c3cccc(OC)c3OC)C2C1 (configuration not stated),-1.6,-2.2,17.2*,-2.9
O=C(NCC(c1ccco1)N1CCCC1)c1ccccc1Sc1ccc(C(F)(F)F)cc1[N+](=O)[O-] (configuration not stated),19.8*,2.7,-4.3,7.4
CSCCC(NS(=O)(=O)c1ccc2ccccc2c1)C(=O)O (configuration not stated),3.9,3.0,27.5*,-1.1
Cc1oncc1C(=O)Nc1cccc(C#N)c1,2.1,-0.1,-3.0,2.7
CC(=O)c1ccc(S(=O)(=O)N(C)CCCC(=O)N(C)Cc2c(F)cccc2Cl)cc1,3.7,1.9,57.6*,-9.4
Cc1onc(-c2ccccc2)c1C(=O)n1nnc2ccccc21,0.4,5.2,3.3,3.4
Cc1noc(C)c1NC(=O)N(C)C[C@H]1Oc2ccc(NS(=O)(=O)c3c(C)noc3C)cc2C(=O)N([C@H](C)CO)C[C@@H]1C,x,-7.8,4.7,2.7
O=C(NCc1ccccc1)C(c1ccc(F)cc1)N1CCN(c2ccccc2F)CC1 (configuration not stated),x,x,x,0.0
COc1ccccc1NS(=O)(=O)c1ccc(C(=O)Nc2ncccc2O)cc1,x,79.2*,1.5,3.7
O=C(CCn1c(=O)c2cccn2c2cccnc21)NCCCN1CCN(c2ccc(F)cc2)CC1,x,x,x,-12.6
Cc1cc2cc(CNC(=O)c3cccs3)ccc2n1C,2.1,8.5,78.2*,1.3
CC(C)CN(C)Cc1c(C(=O)N2CCc3ccccc3C2)nc2ccc(Cl)cn12,1.1,7.9,16.6*,-3.6
CCOC(=O)C1=C(C)Nc2ccccc2N=C1NC(=O)c1oc2ccccc2c1COC,x,0.7,-2.0,6.4
COc1ccc(N2CCN(S(=O)(=O)c3cnc[nH]3)CC2)cc1,16.9*,-4.1,33.2*,0.5
[O-][N+]1=c2ccc(Nc3ccccc3)cc2=NC12CCCCC2,19.5*,13.0,3.9,-2.6
C=CCn1c(SCC(=O)N2CCOCC2)nc2scc(-c3ccco3)c2c1=O,4.9,10.4,-0.8,4.8
Cc1cccn2c(=O)c3cc(C#N)c(=NC(=O)c4ccncc4)n(CCCOC(C)C)c3nc12,2.8,-218.5,8.9*,0.8
O=C(c1cc2cc(Br)ccc2o1)N1CCN(c2ccccc2)CC1,0.6,0.4,16.0*,-3.5
O=C(O)C1CC=CCC1C(=O)N1CCCC1 (configuration not stated),18.0*,1.5,0.5,0.7
COC(=O)c1ccc(Cn2c(O)c(N=NC(N)=S)c3ccccc32)o1,7.8,38.9*,4.5,-1.9
Cc1ccc(NC(=O)COC(=O)c2ccc([N+](=O)[O-])s2)c(C)c1,28.2*,6.5,-5.9,5.0
SMILES,CTSL1 counter,HDAC3 inhib,LANA-H2A inh,m5-HT2A agonist
C#CCOCCOCCOCCNc1nc(N2CCN(C(=O)CCCCCCCCCCNC(=O)[C@H](CCCN=C(N)N)n3cc(C[C@@H](C)CC)nn3)CC2)nc(N2CCN(C(=O)CCCCCCCCCCNC(=O)[C@@H]([C@H](C)CC)n3cc(CCCCCN)nn3)CC2)n1,0.3,32.6*,-3.6,x
C=CCS/C(N)=N\N=C\c1c(O)ccc2ccccc12,22.1*,19.7,6.4,1.2
Cc1ccn(S(=O)(=O)c2ccc(N3CCCC3=O)cc2)n1,0.2,-2.8,-16.1,-8.0
CCOc1ccc(/C=N/OCC(=O)Nc2cc(C)on2)cc1,0.7,2.0,20.6*,-4.0
C[C@@H]1O[C@@H](O[C@H]2[C@H](O[C@H]3C[C@]4(C)C(C[C@@H](O)C5C([C@]6(C)CC[C@@H](C(C)(C)O)O6)CC[C@]54C)[C@@]4(C)CC[C@H](O)C(C)(C)C34)O[C@H](CO)[C@@H](O)[C@@H]2O)[C@H](O)[C@H](O)[C@H]1O (some centres not stated),x,2.0,2.0,2.0
CCOc1ccc(S(=O)(=O)c2c[nH]c3ccccc3c2=O)cc1,-2.9,0.9,-1.3,5.6
COc1ccccc1NS(=O)(=O)c1ccc(NC(=O)c2ccncc2)cc1,6.0,-2.2,5.3,-3.0
